Assay results as given in PubChem BioAssay (NCI).
About 83,000 compounds went through this panel and 20% of them were active in at least one assay; those are over-represented in the sample as a whole.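 Interpretation: 100, growth as untreated; towards 0, rising growth inhibition; 0, no net growth; 0 to -100, cell death. Compounds scoring below 10 were considered active.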 Unmarked numbers belong to inactive results. Where a SMILES comes first, the peptide text is derived from it. Bridges are numbered along the chain shown (N, C = ends). [ ]: non-standard residue; d: D form. The star is where a group is joined. ξ: configuration not given here. ξNMePhe(4-NMe2) = CNC(Cc1ccc(N(C)C)cc1)C(=O)O; Picolinoyl(3-OH) = O=C(c1ncccc1O)*; ξPip(4-oxo) = O=C1CCNC(C(=O)O)C1; Phg = N[CH](C(=O)O)c1ccccc1; Abu = CC[CH](N)C(=O)O

What follows are molecules tested on UACC-62 melanoma (assay: NCI-60 one-dose screen, 48 h (100 = growth as untreated, 0 = no growth, -100 = all killed)). Conditions: 10 µM unless noted.

Compound	growth [%]
CN(C)c1ccc(S(=O)(=O)O)cc1	108
O=[N+]([O-])c1ccc(/C=C/C=C/c2ccccc2)c(Cl)c1	96.6
N#CSc1cc(S(N)(=O)=O)ccc1N	104
CCC1NC(=O)C(NC(=O)c2ncccc2O)C(C)OC(=O)C(c2ccccc2)NC(=O)C2CC(=O)CCN2C(=O)C(Cc2ccc(N(C)C)cc2)N(C)C(=O)C2CCCN2C1=O (stereo unspecified) (tested in a mixture with another compound) ({Picolinoyl(3-OH)}-T[Abu]P[ξNMePhe(4-NMe2)][ξPip(4-oxo)][Phg]; ester 1-C; configuration not given here)	50.9
C=CCNc1ccccc1	89.9
CCOC(=O)C(CCC(C)C)C(=O)OCC	101
COc1cccc(Sc2ccc([N+](=O)[O-])c3no[n+]([O-])c23)c1	53.2
CC1CC(O)CC(C)(C)C1 (stereo unspecified)	92.4
Oc1ccccc1O	86.8
Clc1ccc(-c2n[nH]c3c2Cc2ccccc2-3)cc1Cl	91.2
CC1OC(Oc2c(-c3ccc(O)c(O)c3)oc3cc(O)cc(O)c3c2=O)C(O)C(O)C1O (stereo unspecified)	103
O=c1[nH]nc(SC2CCCCC2)c(=O)[nH]1	113
CC(C)C1CCCCC1O (stereo unspecified)	102
CCC(C#N)(CC)c1ccccc1	89.5
CC(=O)c1ccc(C(C)(C)C)cc1	91.1
CC(C)OC(=O)c1cc(NC(=S)OC(C)C)ccc1Cl	77.1
